Assay results reported in PubChem BioAssay (NCATS).
“And” between values parts separate entries of the source, which are not always exact repeats. Equal values may be shown once. Results filed as inconclusive are left out. Unmarked numbers belong to inactive results. The source made the active and inactive calls. The call rests on the fitted dose curve; in most records, active means well fitted curve in the direction sought with a large enough effect; inconclusive means small, poorly fitted or top-dose-only effect, or another doubt; inactive means no such curve, though single readings can be large; an effect the other way counts as inactive or inconclusive.

Experiments:
[1] = Viability qHTS for spleen associated tyrosine kinase inhibitor (SYKi) naive MV4-11 cells (AID 1963823); further: nearly all actives have a fitted effect of over 40% in size
How it was run: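 Luminescence from CellTiter-Glo, developed 10 min at room temperature, gave viability of MV4-11 cells never exposed to SYK inhibitor. Cells (500/well) had been incubated with compounds for 72 hr under standard culture conditions.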

[2] = Viability qHTS for spleen associated tyrosine kinase inhibitor (SYKi) drug resistant MV4-11 cells (AID 1963824); further: nearly all actives have a fitted effect of over 35% in size
How it was run: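 SYK inhibitor-resistant MV4-11 AML cells, 500 per well, added to predispensed compounds and incubated 72 hr at 37 C, 5% CO2. Viability measured by CellTiter-Glo luminescence after 10 min at room temperature.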

[3] = Quantitative highthroughput screen to assess conditional lethalithy of NOMO1 cells grown in RPMI1640 with untreated serum (RPMI+s) (AID 1963876); further: nearly all actives have a fitted effect of over 35% in size;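 on Viability: 100% = DMSO wells and 0% = empty wells without cells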
How it was run: (§1)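 Each medium arm—HPLM with 10% dialyzed FBS, or RPMI1640 with 5 mM glucose and 10% untreated or dialyzed FBS—was screened against an 11-point, 3-fold compound titration for 48 h at 37 °C, with CellTiter-Glo luminescence as endpoint.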

[4] = Quantitative highthroughput screen to assess conditional lethalithy of NOMO1 cells grown in RPMI1640 with dialyzed fetal bovine serum (RPMI+ds) (AID 1963877); further: nearly all actives have a fitted effect of over 30% in size;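 on Viability: series mostly up to about 46 µM; 100% = DMSO control wells and 0% = empty wells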
How it was run: as §1

[5] = Quantitative highthroughput screen to assess conditional lethalithy of NOMO1 cells grown in Human Plasma-Like Medium with dialyzed fetal bovine serum (HPLM+ds) (AID 1963878); further: nearly all actives have a fitted effect of over 35% in size;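 on Viability: 100% = DMSO wells and 0% = empty wells on each plate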
How it was run: as §1

[6] = Quantitative highthroughput screen to assess conditional lethalithy of P12 Ichikawa cells grown in RPMI1640 with dialyzed fetal bovine serum (RPMI+ds) (AID 1963880); settings: Potency: P12-Ichikawa viability; further: nearly all actives have a fitted effect of over 35% in size;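 on Viability: 100% = DMSO wells and 0% = empty wells on each plate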
How it was run: as §1

[7] = Quantitative highthroughput screen to assess conditional lethalithy of P12 Ichikawa cells grown in RPMI1640 with untreated serum (RPMI+s) (AID 1963881); settings: Potency: viability; further: nearly all actives have a fitted effect of over 35% in size;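 on Viability: series mostly up to about 46 µM; 100% = DMSO wells and 0% = empty wells without cells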
How it was run: as §1

[8] = Quantitative highthroughput screen to assess conditional lethalithy of SEM cells grown in Human Plasma-Like Medium with dialyzed fetal bovine serum (HPLM+ds) (AID 1963882); further: nearly all actives have a fitted effect of over 35% in size; on Viability: series mostly up to about 46 µM
How it was run: as §1

[9] = Quantitative highthroughput screen to assess conditional lethalithy of SEM cells grown in RPMI1640 with unreated serum (RPMI+s) (AID 1963883); further: nearly all actives have a fitted effect of over 35% in size;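 on Viability: 100% = DMSO wells and 0% = empty wells without cells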
How it was run: as §1

[10] = Quantitative highthroughput screen to assess conditional lethalithy of SEM cells grown in RPMI1640 with dialyzed fetal bovine serum (RPMI+ds) (AID 1963884); further: nearly all actives have a fitted effect of over 35% in size;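 on Viability: series mostly up to about 46 µM; 100% = DMSO control wells and 0% = empty wells without cells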
How it was run: as §1

[11] = Cellular viability qHTS for adrenocortical cancer (ACC) cell line SW-13 (AID 1963989); settings: SW-13 ACC cells viability, CellTiter-Glo, 48 h; activity (max response): active compounds read low; further: nearly all actives have a fitted effect of over 65% in size;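 on activity (max response): cells grown in serum-free medium with ITS supplement; on the % scale 0 is the no-effect control and ±100 the full control effect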
How it was run: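 Compound titrations (up to 46 uM final, in DMSO) were applied to SW-13 cells for 48 h at 37C/5% CO2. Reading used CellTiter-Glo after 20 min at room temperature; fitted curves yielded IC50 and efficacy.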

[12] = Cellular viability qHTS for adrenocortical cancer (ACC) cell line NCI-H295R (AID 1963990); further: nearly all actives have a fitted effect of over 60% in size
How it was run: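 Readout: CellTiter-Glo luminescence, 20 min RT. Exposure: 48 h, 37C/5% CO2. Cells: NCI-H295R, ITS-DMEM serum-free. Range: up to 46 uM. Analysis: 4PL fit, IC50 plus efficacy.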

[13] = Quantitative highthroughput screen to assess conditional lethalithy of P12 Ichikawa cells grown in Human Plasma-Like Medium with dialyzed fetal bovine serum (HPLM+ds) (AID 1963879); settings: Potency: viability; further: nearly all actives have a fitted effect of over 35% in size; on Viability: series mostly up to about 46 µM
How it was run: as §1
Potency means the concentration at half of the fitted maximal effect.

O=C(/C=C\n1cnc(-c2cc(C(F)(F)F)cc(C(F)(F)F)c2)n1)NNc1cnccn1
Potency [1]: 833 nM (active) | Potency [2]: 1.18 µM (active) | Potency [3]: 1.05 µM (active) | Potency [4]: 0.933 µM (active) | Potency [5]: 0.831 µM (active) | Potency [6]: 0.588 µM (active) | Potency [7]: 0.524 µM (active) | Potency [8]: 0.741 µM (active) | Potency [9]: 0.588 µM (active) | Potency [10]: 0.741 µM (active) | Potency [11]: 12.6 µM (active) | Potency [12]: 2.24 µM (active)

C=CC(=O)Nc1ccc2ncnc(Nc3ccc(OCc4cccc(F)c4)c(Cl)c3)c2c1
Potency [1]: 5.8 µM (active) and 5.9 µM (active) | Potency [2]: 2.31 µM (active) and 4.68 µM (active) | Potency [3]: 2.64 µM (active) | Potency [4]: 3.32 µM (active) | Potency [5]: 2.35 µM (active) | Potency [6]: 7.43 µM (active) | Potency [7]: 7.43 µM (active) | Potency [8]: 7.43 µM (active) | Potency [9]: 7.43 µM (active) | Potency [10]: 8.33 µM (active) | Potency [11]: 0.631 µM (active) | Potency [12]: 6.31 µM (active)

C[C@@H](N)C1CCC(C(=O)Nc2ccncc2)CC1 (stereo partly specified)
Potency [1]: inactive | Potency [2]: inactive | Potency [3]: inactive | Potency [4]: inactive | Potency [5]: inactive | Potency [13]: inactive | Potency [7]: inactive | Potency [8]: inactive | Potency [9]: inactive | Potency [10]: inactive | activity (max response) [11]: -5.19% | Potency [12]: inactive

CC(C)(C)C(=O)OCOP(=O)(COCCn1cnc2c(N)ncnc21)OCOC(=O)C(C)(C)C
Potency [1]: 944 nM (active) and 372 nM (active) | Potency [2]: 944 nM (active) and 411 nM (active) | Potency [3]: 0.235 µM (active) | Potency [4]: 0.418 µM (active) | Potency [5]: 1.18 µM (active) | Potency [13]: 0.526 µM (active) | Potency [7]: 0.332 µM (active) | Potency [8]: 0.469 µM (active) | Potency [9]: 0.105 µM (active) | Potency [10]: 0.105 µM (active) | Potency [12]: 18.4 µM (active) and 12.6 µM (active)

COCCCN1CCC(NC(=O)c2cc(Cl)c(N)c3c2OCC3)CC1
Potency [1]: inactive | Potency [2]: inactive | Potency [3]: inactive | Potency [4]: inactive | Potency [5]: inactive | Potency [6]: inactive | Potency [7]: 18.7 µM (active) | Potency [8]: inactive | Potency [9]: inactive | Potency [10]: inactive | activity (max response) [11]: 15.7% and -2.89% | Potency [12]: inactive

Cc1cc2cc3c(C)cc(=O)oc3c(C)c2o1
Potency [1]: inactive | Potency [2]: inactive | Potency [3]: inactive | Potency [4]: inactive | Potency [5]: inactive | Potency [13]: inactive | Potency [7]: inactive | Potency [8]: inactive | Potency [9]: inactive | Potency [10]: inactive | activity (max response) [11]: 0.204% and 7.11% | Potency [12]: inactive

CCC(=O)N[C@H]1CC[C@H](C(=O)N(C)c2ccc(-c3nc4ccccc4o3)cc2)C1
Potency [1]: 14800 nM (active) | Potency [2]: 14.8 µM (active) | Potency [3]: inactive | Potency [4]: inactive | Potency [5]: inactive | Potency [13]: inactive | Potency [8]: inactive | Potency [12]: inactive

NC(=O)c1cccc(-c2cc(Nc3ccc(OC(F)(F)F)cc3)ncn2)c1
Potency [1]: 10.3 µM (active) and 5.25 µM (active) | Potency [2]: 9.2 µM (active) and 5.9 µM (active) | Potency [3]: inactive | Potency [4]: inactive | Potency [5]: inactive | Potency [13]: inactive | Potency [7]: inactive | Potency [11]: 15.8 µM (active)

Cc1cc(CN2CCN(c3c(Br)cnc4nc(-c5ccc(N6CCN(C)CC6)cc5)[nH]c34)CC2)no1
Potency [1]: 23.1 nM (active) | Potency [2]: 29.1 nM (active) and 105 nM (active) | Potency [3]: inactive | Potency [4]: 1.05 µM (active) | Potency [5]: 16.6 µM (active) | Potency [13]: 1.05 µM (active) | Potency [7]: 0.935 µM (active) | Potency [8]: 0.935 µM (active) | Potency [9]: 0.743 µM (active) | Potency [10]: 0.743 µM (active) | Potency [11]: 31.6 µM (active) | Potency [12]: 28.2 µM (active)

Cc1ccc(S(=O)(=O)Nc2nc3ccccc3nc2Nc2ccc3nsnc3c2)cc1
Potency [1]: 10300 nM (active) | Potency [2]: 8.2 µM (active) | Potency [3]: 1.15 µM (active) | Potency [4]: 1.62 µM (active) | Potency [5]: 1.02 µM (active) | Potency [13]: 5.75 µM (active) | Potency [7]: 4.07 µM (active) | Potency [8]: 7.24 µM (active) | Potency [10]: 4.07 µM (active) | activity (max response) [11]: 0.221% | Potency [12]: inactive

C[C@@H](NC(=O)c1ncnc(N)c1Cl)c1ncc(C(=O)Nc2cc(C(F)(F)F)c(Cl)cn2)s1
Potency [1]: 9200 nM (active) | Potency [2]: 16.6 µM (active) | Potency [3]: inactive | Potency [4]: inactive | Potency [5]: 16.6 µM (active) | Potency [13]: inactive | Potency [7]: inactive | Potency [8]: inactive | Potency [9]: inactive | Potency [10]: inactive | Potency [11]: 20 µM (active)

COc1ccc2nc3cc(Cl)ccc3c(Nc3cc(CN4CCCC4)c(O)c(CN4CCCC4)c3)c2n1
Potency [1]: 742 nM (active) | Potency [2]: 1.05 µM (active) | Potency [3]: inactive | Potency [4]: inactive | Potency [5]: inactive | Potency [13]: inactive | Potency [6]: inactive | Potency [8]: 16.6 µM (active) | Potency [11]: 12.6 µM (active) | Potency [12]: 5.62 µM (active)

N#Cc1c(N(CC(=O)O)CC(=O)O)sc(C(=O)O)c1CC(=O)O
Potency [1]: inactive | Potency [2]: inactive | Potency [3]: inactive | Potency [4]: inactive | Potency [5]: inactive | Potency [13]: 16.6 µM (active) | Potency [8]: 13.2 µM (active) | activity (max response) [11]: 0.42% | Potency [12]: inactive

Cc1noc(NS(=O)(=O)c2ccc(N)cc2)c1C
Potency [1]: inactive | Potency [2]: inactive | Potency [3]: inactive | Potency [4]: inactive | Potency [5]: inactive | Potency [6]: inactive | Potency [7]: inactive | Potency [8]: inactive | Potency [9]: inactive | Potency [10]: inactive | activity (max response) [11]: -8.37%
